The list is not random: actives were taken first. Their share in the collection is about 10%.
Six1-Eya2 inh: inhibitors of human Six1/Eya2 interaction; AID 651725; Q15475+O00167; activity change, % (no concentration beside the values); AlphaScreen GST-Six1/His-Eya2 binding, biochemical; active compounds read low; 360,000 compounds, 0.56% hits; in the data active means activity change below about -65%; inconclusive means mostly about -30% to -63%; further: on the % scale 0 is the no-effect control and ±100 the full control effect
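AlphaScreen with GST-Six1 and His-Eya2 (5X mix: 250 nM and 500 nM), glutathione donor and nickel acceptor beads; buffer 50 mM Tris pH 8.0, 300 mM NaCl, 1 mM TCEP; 1 h at 37 C in the dark.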
BAZ2B block: BAZ2B (human) inhibition. Q9UIF8. AlphaScreen BAZ2B-H3K14Ac peptide displacement. Potency, µM (highest dose often 114 µM), without a hit: at the highest dose activity change, negative = inhibition, hits mostly inhibitors. 360,000 compounds, 4.4% hits; further: potency means the concentration at half of the fitted maximal effect; on the % scale 0 is the no-effect control and ±100 the full control effect; nearly all actives have a fitted effect of over 60% in size
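AlphaScreen displacement: compounds (up to 110uM) incubated 30 min at room temperature with a preformed 50 nM BAZ2B/50 nM biotinylated H3K14Ac peptide complex in PBS pH 7.4 with Tween-20. Donor and acceptor beads at 10 ug/mL final added, 20 min light-protected before reading.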
CtBP-E1A inh: inhibitors of CtBP/E1A interaction; AlphaScreen GST-E1A/His-CtBP binding, 1536-well; active compounds read low; activity change, % (no concentration beside the values); AID 651724; 340,000 compounds, 0.49% hits; in the data active means activity change below about -65%; inconclusive means mostly about -30% to -63%; further: on the % scale 0 is the no-effect control and ±100 the full control effect
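In 5 uL wells, 23 nL compound meets equimolar GST-E1A and His-CtBP (5X stock 125 nM each) for 2 h, 37 °C. Beads (5X, 50 ug/mL) then 1 h, 37 °C, dark.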
HP1b binding inh: blocks HP1-beta chromodomain binding to methylated histone tails; P83916; AlphaScreen HP1-beta / biotin-H3K9me3 peptide binding; Potency, µM (titrated, usually from 114 µM), inactives show top-dose activity change, negative = inhibition, hits mostly inhibitors; 390,000 compounds, 0.56% hits; AID 540317; further: potency means the concentration at half of the fitted maximal effect; nearly all actives have a fitted effect of over 70% in size
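AlphaScreen: HP1-beta (50 nM) preformed 30 min with biotin-H3(1-18)K9me3 peptide (50 nM) in PBS pH 7.4, 0.01% Tween-20. Compound added for 30 min at RT, then streptavidin donor/nickel chelate acceptor beads (10 ug/mL) for 30 min.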
G9a block: G9a (human) methyltransferase inhibition. G9a H3K9 monomethylation, AlphaScreen, 2 h. 350,000 compounds, 8.8% hits. Q96KQ7. Potency, µM (highest dose often 102 µM), without a hit: at the highest dose activity, negative = inhibition, usual class: inhibitors; further: potency means the concentration at half of the fitted maximal effect; on the % scale 0 is the no-effect control and ±100 the full control effect; nearly all actives have a fitted effect of over 75% in size
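Enzyme 20 nM + cpd, 15 min RT; add b-H3K9 pep 500 nM / SAM 20 uM; 2 h RT; anti-H3K9me1 Ab 0.5 ug/mL + SA donor / anti-rabbit acceptor beads 20 ug/mL each, 10 min; AlphaScreen read.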
JMJD2A Tudor inh: blocks the human JMJD2A Tudor domain; O75164; AlphaScreen JMJD2A-Tudor / H3K4me3 peptide binding; Potency, µM (titrated, usually from 114 µM), without a hit: at the highest dose activity change, negative = inhibition, hits mostly inhibitors; 390,000 compounds, 4.4% hits; further: potency means the concentration at half of the fitted maximal effect; on the % scale 0 is the no-effect control and ±100 the full control effect; nearly all actives have a fitted effect of over 50% in size
Target sequence (O75164 whole entry, looked up, the tested form may be a part): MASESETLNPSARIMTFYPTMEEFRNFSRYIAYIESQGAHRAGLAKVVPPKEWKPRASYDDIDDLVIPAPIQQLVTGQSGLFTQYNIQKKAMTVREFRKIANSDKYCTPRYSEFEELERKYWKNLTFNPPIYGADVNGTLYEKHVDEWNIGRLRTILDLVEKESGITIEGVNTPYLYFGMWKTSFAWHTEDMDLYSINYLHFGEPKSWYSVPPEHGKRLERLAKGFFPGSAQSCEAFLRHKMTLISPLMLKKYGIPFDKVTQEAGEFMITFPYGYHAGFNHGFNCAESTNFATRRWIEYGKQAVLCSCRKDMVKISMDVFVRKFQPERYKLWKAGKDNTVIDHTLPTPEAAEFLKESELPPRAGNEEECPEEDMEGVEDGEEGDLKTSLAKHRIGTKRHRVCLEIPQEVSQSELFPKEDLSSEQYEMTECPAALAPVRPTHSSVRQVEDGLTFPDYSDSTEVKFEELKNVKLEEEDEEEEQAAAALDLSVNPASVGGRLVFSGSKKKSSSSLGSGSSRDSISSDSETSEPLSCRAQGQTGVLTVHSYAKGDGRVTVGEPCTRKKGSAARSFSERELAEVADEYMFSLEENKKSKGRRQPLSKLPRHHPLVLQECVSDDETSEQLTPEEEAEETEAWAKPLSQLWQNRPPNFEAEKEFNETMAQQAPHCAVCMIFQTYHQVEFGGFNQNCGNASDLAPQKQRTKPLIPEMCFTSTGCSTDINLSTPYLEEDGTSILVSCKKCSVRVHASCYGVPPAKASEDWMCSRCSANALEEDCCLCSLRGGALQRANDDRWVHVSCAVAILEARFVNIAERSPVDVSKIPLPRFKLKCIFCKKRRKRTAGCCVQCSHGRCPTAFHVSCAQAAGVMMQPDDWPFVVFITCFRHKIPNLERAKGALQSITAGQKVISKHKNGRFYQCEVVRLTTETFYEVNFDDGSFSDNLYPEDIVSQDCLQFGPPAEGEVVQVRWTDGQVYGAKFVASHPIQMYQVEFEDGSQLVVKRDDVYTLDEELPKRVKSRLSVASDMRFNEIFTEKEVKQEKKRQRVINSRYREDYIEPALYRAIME
* = called active by the depositor; ? = inconclusive; / = no result shown; ! = not active in a repeat; [ ] = dose if it differs, or a comment. Unless noted, the call rests on the fitted dose curve; in most records, active means well fitted inhibition curve with a large enough effect; inconclusive means small, poorly fitted or top-dose-only effect; inactive means no such curve, though single readings can be large or run the other way.

SMILES	Six1-Eya2 inh	BAZ2B block	CtBP-E1A inh	HP1b binding inh	G9a block	JMJD2A Tudor inh
C=CCNC(=S)Nc1sc2c(c1C(N)=O)CCCC2	-5.9	-37.6%	-7.7	?	17.8µM*	-33.8%
COc1cc(NC(=O)CN2C(=O)c3ccccc3Sc3ccc(C(=O)N4CCOCC4)cc32)cc(OC)c1OC	17.1	-4.5%	0.0	28.3%	?	3.9%
CCCc1cc(-n2ccnc2)n2c(nc3ccccc32)c1C#N	-4.5	-5.0%	-11.3	37.2%	39.8µM*	8.2%
Cc1ccc(Cn2cc(CCC(=O)O)c3ccccc32)cc1	3.2	-25.0%	-65.3*	13.9%	44.7µM*	-2.0%
NC(=O)c1c(NC(=O)Cn2nc(C(=O)O)c3ccccc3c2=O)sc2c1CCCC2	-7.3	-20.8%	/	34.4%	10.0%	-1.7%
O=C(CCCOC(=O)c1ccc(O)cc1O)c1ccc(Br)cc1	-12.6	3.1%	3.6	12.8%	?	-6.8%
CC(=O)c1cccc(NC(=S)Nc2ccc(F)cc2)c1	5.1	5.7%	/	9.4%	50.1µM*	-15.1%
CCOC(=O)c1sc(=S)n(-c2ccccc2OC)c1N	-20.9	?	-9.4	?	?	?
O=C(O)c1cccc(NC(=S)NC(NC(=O)c2ccccc2[N+](=O)[O-])C(Cl)(Cl)Cl)c1 (stereo not drawn)	1.6	4.4%	3.1	38.7%	?	-6.7%
CCOC(=O)N1CCN(C(=O)c2ccc(Cn3c(=S)[nH]c4cc5c(cc4c3=O)OCO5)cc2)CC1	-6.6	9.9%	-8.3	10.8%	7.08µM*	?
CCN(CC)CCOc1cccc(C(C)C)c1	4.5	?	15.3	?	?	6.31µM*
COC(=O)c1ccc(CSc2ccc3nnc(-c4ccc(F)cc4)n3n2)o1	-8.6	/	/	27.8%	-11.5%	-19.3%
COc1ccc(Cl)cc1NC(=O)c1cccc(S(=O)(=O)Nc2c(C)n(C)n(-c3ccccc3)c2=O)c1	-2.2	/	1.7	25.1%	/	-0.7%
O=C(CCN1N=C(c2ccccc2)CCC1=O)NCCCN1CCOCC1	4.3	-0.3%	6.3	42.9%	50.1µM*	-4.2%
COC(=O)Nc1ccc(S(=O)(=O)N2CCCCCC2)cc1	3.4	-1.8%	8.4	20.1%	-13.7%[59 µM]	-11.5%
CCC(C(=O)O)n1c2ccccc2c2cn[nH]c(=O)c21 (stereo not drawn)	-1.3	3.7%	-2.9	29.6%	44.7µM*	-12.0%
COc1cc(C(C(=O)NC2CCCCC2)N(C(=O)Cc2c[nH]c3ccccc23)c2ccccc2C)cc(OC)c1OC (stereo not drawn)	-19.7	?	-12.7	0.0%	39.8µM*	-29.5%
Cc1nn(CCCC(=O)NCCc2ccc(Cl)cc2)c(=O)c2c1sc1ccccc12	/	25.1µM*	/	31.6µM*	6.31µM*	7.94µM*
C=CCn1c(C)cc(C(=O)COC(=O)c2cncc(Br)c2)c1C	-12.7	?	-6.8	-5.9%	3.16µM*	?
CCCCCOc1ccc(Cn2c(=O)oc3ccc(C)cc32)cc1OC	/	96.1%	/	109.5%	114.0%[59 µM]	84.2%
N#Cc1c(/N=C/c2ccco2)oc(-c2ccccc2)c1-c1ccccc1	10.2	-3.0%	7.5	-58.5%	?	28.2µM*
CC(=O)Nc1ccc(SCCC2CCCCN2C)cc1 (stereo not drawn)	1.1	-1.8%	-0.6	23.0%	?	-8.5%
CCCN1CCC(=NNc2ccc(S(=O)(=O)N(CC)CC)cc2[N+](=O)[O-])CC1	-17.1	?	-10.1	?	35.5µM*	?
CN(C)CC[C@@H](c1ccc(Br)cc1)c1ccccn1	-1.3	/	-0.2	28.1%	15.8µM*!	-6.9%
O=S(=O)(c1ccc2ncsc2c1)N1CCN(c2nc(-c3cccs3)nc3ccccc23)CC1	/	/	/	5.8%	/	-22.4%
CCCCC(=O)NC(c1ccc(Cl)cc1Cl)c1ccc2cccnc2c1O (stereo not drawn)	-28.8	?	?	27.8%	/	?
COC(=O)c1ccc(C2C(C(=O)c3cc4ccccc4o3)=C(O)C(=O)N2CCCN(C)C)cc1 (stereo not drawn)	-2.4	?	6.5	19.9%	?	-32.8%
CCOc1ccc2nc(SCC(=O)N(CCOC)c3c(N)n(Cc4ccccc4)c(=O)[nH]c3=O)[nH]c2c1	-5.5	-3.9%	6.9	45.1%	10µM*	6.2%
